According to ChEMBL document CHEMBL3988442, “University of Dundee, Small-Polar-MMV Screening Library” (2021):
For some of these results: Potency and affinity values are given separately.

How the values were obtained:
Parameters in all cases: scale not given: direction of the effect not stated beside the values
[1] = biological target: Protein translocase subunit SecA (Escherichia coli (strain K12)) (UniProt P10408); assay: Assay to Identify E. coli SecA ATPase Inhibitors; type: functional; conditions: 30 µM
Sequence of Protein translocase subunit SecA (Escherichia coli (strain K12)) (P10408 whole entry): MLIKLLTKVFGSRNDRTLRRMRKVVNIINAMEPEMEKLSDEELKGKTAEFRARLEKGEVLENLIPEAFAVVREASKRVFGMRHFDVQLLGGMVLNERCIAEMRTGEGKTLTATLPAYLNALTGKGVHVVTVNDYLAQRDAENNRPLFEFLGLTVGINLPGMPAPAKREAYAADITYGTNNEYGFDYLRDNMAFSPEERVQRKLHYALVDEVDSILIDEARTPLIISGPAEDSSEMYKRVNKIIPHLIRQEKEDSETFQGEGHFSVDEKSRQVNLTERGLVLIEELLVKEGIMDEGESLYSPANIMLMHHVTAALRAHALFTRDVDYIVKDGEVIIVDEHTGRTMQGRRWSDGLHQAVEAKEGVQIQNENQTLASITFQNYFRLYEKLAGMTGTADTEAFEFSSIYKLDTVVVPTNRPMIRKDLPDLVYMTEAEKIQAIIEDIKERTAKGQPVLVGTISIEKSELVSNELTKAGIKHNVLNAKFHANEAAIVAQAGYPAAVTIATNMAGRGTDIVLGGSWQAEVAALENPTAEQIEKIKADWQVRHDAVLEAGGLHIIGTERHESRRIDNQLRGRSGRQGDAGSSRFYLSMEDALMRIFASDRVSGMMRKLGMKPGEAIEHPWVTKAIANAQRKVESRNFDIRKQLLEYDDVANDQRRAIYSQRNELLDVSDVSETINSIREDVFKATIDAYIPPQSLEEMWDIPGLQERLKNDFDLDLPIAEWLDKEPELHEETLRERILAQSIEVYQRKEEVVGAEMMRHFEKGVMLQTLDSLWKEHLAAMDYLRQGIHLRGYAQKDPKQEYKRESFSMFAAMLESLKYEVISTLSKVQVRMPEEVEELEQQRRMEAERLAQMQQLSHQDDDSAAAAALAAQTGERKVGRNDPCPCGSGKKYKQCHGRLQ

[2] = biological target: T1, Ubiquitin-activating enzyme e1, putative (Leishmania donovani (strain BPK282A1)) (UniProt E9BSI1); assay: Leishmania donovani Ubiquitin Activating Enzyme (LdE1); type: functional; conditions: 30 µM
T1 sequence (whole entry): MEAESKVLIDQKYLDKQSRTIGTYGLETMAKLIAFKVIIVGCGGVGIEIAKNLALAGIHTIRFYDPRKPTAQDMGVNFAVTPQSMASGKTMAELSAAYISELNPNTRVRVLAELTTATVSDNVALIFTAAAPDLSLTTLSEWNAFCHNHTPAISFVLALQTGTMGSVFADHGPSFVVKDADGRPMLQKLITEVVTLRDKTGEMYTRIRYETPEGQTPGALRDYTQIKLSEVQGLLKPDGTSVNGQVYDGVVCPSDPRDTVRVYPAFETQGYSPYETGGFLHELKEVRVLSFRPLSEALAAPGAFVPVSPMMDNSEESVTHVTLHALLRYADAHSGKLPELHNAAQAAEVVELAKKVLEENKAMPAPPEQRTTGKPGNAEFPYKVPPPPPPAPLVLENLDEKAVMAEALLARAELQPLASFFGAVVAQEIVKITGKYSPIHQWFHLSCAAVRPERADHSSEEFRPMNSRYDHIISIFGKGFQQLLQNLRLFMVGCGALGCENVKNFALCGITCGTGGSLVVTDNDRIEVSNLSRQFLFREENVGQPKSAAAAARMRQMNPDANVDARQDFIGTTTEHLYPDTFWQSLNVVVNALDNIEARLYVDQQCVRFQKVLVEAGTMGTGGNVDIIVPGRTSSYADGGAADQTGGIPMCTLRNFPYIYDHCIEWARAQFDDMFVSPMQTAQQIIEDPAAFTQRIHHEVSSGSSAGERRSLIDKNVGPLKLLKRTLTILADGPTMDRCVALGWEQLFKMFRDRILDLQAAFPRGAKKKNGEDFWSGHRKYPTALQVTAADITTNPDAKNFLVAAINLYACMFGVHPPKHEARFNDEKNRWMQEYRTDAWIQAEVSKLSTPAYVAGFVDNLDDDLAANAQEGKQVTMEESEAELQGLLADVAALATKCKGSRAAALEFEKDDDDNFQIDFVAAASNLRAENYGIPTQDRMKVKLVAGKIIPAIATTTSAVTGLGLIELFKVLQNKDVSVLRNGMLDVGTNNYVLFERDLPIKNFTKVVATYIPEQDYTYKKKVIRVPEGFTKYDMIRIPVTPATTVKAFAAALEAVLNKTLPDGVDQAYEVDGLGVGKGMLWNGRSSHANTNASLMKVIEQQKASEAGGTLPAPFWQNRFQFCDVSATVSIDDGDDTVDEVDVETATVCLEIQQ

[3] = biological target: AMP-activated protein kinase, AMPK (Homo sapiens) (UniProt P54646+O43741+P54619+Q9UGJ0+Q9Y478+Q13131+Q9UGI9); assay: AMP-dependent Kinase enzyme assay. An in vitro enzyme assay that detects ADP turnover that is directly proportional to AMPK activity. This uses naive AMPK that is activated during the assay with MK-8722; type: functional; conditions: 30 µM
[4] = biological target: Sialic acid-binding Ig-like lectin 9 (Homo sapiens) (UniProt Q9Y336); assay: Hs-Siglec9 ALPHAscreen SOP 20170721; conditions: 10 µM
Sequence of Sialic acid-binding Ig-like lectin 9 (Homo sapiens) (Q9Y336 whole entry): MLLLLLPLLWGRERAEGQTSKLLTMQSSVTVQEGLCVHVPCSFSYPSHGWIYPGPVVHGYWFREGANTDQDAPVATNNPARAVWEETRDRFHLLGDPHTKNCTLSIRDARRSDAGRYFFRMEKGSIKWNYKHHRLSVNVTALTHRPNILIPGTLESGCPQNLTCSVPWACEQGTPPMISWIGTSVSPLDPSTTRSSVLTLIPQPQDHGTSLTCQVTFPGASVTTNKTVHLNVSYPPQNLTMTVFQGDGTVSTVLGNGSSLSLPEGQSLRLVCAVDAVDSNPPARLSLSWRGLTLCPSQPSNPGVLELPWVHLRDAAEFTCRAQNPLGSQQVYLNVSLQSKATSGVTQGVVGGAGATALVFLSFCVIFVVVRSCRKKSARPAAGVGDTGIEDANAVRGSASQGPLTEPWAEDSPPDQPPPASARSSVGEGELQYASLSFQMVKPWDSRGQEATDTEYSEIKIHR

[5] = system: Trypanosoma cruzi; assay: Trypanosoma cruzi phosphomannomutase and mannose-1-phosphate guanylyltransferase assay; type: functional; conditions: 10 µM
[6] = biological target: T2, Arginase-2, mitochondrial (Homo sapiens) (UniProt P78540); assay: in vitro enzyme assay to detect the production of urea directly proportional to the activity of Arginase II; type: functional; conditions: 33.3 µM; note: in the data most compounds retested in dose-response had high values
T2 sequence (whole entry): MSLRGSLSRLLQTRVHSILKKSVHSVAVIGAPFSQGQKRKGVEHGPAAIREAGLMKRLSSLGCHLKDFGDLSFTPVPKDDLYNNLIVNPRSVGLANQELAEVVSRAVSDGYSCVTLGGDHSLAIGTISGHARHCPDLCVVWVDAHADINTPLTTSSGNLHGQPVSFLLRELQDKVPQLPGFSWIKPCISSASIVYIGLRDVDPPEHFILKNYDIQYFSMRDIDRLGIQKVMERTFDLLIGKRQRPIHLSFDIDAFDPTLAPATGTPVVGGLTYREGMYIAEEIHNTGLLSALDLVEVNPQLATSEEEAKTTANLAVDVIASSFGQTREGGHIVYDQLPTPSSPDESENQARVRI

[7] = biological target: T3, Proteasome subunit beta (Trypanosoma cruzi) (UniProt O96673); assay: Trypanosoma cruzi proteasome chymotrypsin-like activity (TcProtChymo) assay.; note: in the data most compounds retested in dose-response had high values; type: functional; conditions: 9.37 µM
T3 sequence (whole entry): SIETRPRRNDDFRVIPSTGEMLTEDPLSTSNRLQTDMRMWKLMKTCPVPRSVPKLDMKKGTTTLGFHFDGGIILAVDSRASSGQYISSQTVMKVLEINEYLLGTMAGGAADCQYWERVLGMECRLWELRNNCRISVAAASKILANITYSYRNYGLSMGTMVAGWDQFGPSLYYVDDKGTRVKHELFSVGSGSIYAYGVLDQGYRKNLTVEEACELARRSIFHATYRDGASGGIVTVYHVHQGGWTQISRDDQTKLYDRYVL

[8] = species on record: Homo sapiens; assay: To identify inhibition of the IFN signalling (Jak-Stat) pathway via expression of an eGFP reporter gene under the control of an IFN-stimulated response element (ISRE) containing MxA promoter.; type: functional; conditions: 30 µM
[9] = biological target: T4, Tyrosyl-tRNA synthetase, putative (Trypanosoma cruzi (strain CL Brener)) (UniProt Q4DSP6); assay: Trypanosoma cruzi tyrosyl tRNA synthetase (TcYRS) _High Tyrosine SOP; type: functional; conditions: 30 µM; note: in the data most compounds retested in dose-response had high values
T4 sequence (whole entry): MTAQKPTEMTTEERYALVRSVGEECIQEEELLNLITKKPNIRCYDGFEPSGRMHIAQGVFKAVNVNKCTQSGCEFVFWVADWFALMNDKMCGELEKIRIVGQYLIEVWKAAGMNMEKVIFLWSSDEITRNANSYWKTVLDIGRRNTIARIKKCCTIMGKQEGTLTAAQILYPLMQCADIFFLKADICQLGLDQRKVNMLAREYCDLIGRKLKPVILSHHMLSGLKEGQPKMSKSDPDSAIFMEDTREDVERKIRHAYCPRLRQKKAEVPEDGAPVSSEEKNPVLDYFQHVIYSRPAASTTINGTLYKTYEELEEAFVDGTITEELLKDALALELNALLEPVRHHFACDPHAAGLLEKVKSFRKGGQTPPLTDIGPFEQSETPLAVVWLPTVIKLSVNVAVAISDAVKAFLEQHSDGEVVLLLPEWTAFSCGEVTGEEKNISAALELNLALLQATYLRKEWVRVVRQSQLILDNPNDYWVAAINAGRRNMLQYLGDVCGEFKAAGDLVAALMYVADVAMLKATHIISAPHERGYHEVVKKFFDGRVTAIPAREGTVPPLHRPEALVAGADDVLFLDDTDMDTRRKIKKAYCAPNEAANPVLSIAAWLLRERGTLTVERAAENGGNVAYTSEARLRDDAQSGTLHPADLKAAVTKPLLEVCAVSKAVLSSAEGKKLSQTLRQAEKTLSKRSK

[10] = biological target: T4, Tyrosyl-tRNA synthetase, putative (Trypanosoma cruzi (strain CL Brener)); assay: Trypanosoma cruzi tyrosyl tRNA synthetase (TcYRS) SOP; type: functional; conditions: 30 µM
[11] = biological target: Chromo domain-containing protein 1 (Saccharomyces cerevisiae (strain ATCC 204508 / S288c) (Baker's yeast)) (UniProt P32657); assay: ScCHD-1 Enzyme Inhibition Assay; type: functional; conditions: 30 µM; note: in the data most compounds retested in dose-response had high values
Sequence of Chromo domain-containing protein 1 (Saccharomyces cerevisiae (strain ATCC 204508 / S288c) (Baker's yeast)) (P32657 whole entry, the tested form may be a part): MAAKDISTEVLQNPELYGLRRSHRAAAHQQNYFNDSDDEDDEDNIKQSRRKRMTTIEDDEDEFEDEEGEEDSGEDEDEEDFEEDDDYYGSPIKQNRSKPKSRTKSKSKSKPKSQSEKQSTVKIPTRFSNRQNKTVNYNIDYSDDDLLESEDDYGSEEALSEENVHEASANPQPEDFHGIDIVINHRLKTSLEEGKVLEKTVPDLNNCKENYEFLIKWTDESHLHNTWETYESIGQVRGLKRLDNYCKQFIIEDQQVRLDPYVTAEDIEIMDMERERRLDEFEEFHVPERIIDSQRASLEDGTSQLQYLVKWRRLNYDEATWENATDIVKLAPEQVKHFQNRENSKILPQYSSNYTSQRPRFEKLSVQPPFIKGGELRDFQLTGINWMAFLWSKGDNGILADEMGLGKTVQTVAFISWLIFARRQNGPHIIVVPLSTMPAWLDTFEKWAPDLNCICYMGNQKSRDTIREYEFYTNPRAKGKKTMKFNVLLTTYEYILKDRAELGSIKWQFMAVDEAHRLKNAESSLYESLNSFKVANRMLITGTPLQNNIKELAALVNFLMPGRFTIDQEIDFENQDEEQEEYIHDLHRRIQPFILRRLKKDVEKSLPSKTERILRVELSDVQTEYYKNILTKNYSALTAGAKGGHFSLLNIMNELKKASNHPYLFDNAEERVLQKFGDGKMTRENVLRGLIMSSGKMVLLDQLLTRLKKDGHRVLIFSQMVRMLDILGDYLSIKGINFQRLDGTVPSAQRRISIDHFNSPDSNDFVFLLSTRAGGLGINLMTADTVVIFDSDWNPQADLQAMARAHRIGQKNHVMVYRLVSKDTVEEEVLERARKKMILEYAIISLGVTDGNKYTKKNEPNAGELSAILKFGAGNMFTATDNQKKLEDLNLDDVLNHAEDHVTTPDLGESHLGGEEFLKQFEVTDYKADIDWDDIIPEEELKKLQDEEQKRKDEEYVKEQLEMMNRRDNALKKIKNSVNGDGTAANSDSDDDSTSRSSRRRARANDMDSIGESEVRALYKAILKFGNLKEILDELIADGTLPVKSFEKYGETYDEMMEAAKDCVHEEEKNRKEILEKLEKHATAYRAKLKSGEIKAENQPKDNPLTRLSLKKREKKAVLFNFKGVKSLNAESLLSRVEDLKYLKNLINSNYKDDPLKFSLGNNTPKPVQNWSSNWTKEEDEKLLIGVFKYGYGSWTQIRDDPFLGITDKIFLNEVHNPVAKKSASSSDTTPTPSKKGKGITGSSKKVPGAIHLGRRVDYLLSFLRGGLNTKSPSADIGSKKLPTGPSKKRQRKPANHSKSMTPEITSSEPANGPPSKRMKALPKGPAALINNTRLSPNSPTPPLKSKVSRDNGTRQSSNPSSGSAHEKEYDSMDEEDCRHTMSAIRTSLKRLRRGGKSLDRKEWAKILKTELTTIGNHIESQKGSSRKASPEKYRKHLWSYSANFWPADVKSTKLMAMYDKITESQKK

SMILES	Percent Effect [1] [%]	Percent Effect [2] [%]	Percent Effect [3] [%]	Percent Effect [4] [%]	Percent Effect [5] [%]	Percent Effect [6] [%]	Percent Effect [7] [%]	Percent Effect [8] [%]	Percent Effect [9] [%]	Percent Effect [10] [%]	Percent Effect [11] [%]
CCc1nc(C(=O)NCc2ccc(N3CCNC(=O)C3)c(F)c2)c[nH]1	2.33	18.9	-4.78	31.7	4.63	-3.81	20	13.4	5.82	12.2	-2.24
COC(=O)c1ccccc1NC(=O)c1nc2ccccc2n(C)c1=O	-1.59	10.4	1.48	-0.871	5.82	1.94	6.79	17	4.23	16.7	-8.57
CC(O)CN1CCN(C(=O)CN(C)c2cnccn2)CC1 (stereo unspecified)	3.16	5.41	-4.8	6.58	-2.12	-70	16.6	5.3	3.7	4.88	-5.99
CCOCC(O)CN1CCN(C(=O)c2ccc(OC)cc2F)CC1 (stereo unspecified)	-4.94	18.2	-0.292	4.59	1.87	2.85	0.676	13.6	7.77	14.6	-9.36
COc1c(CNCc2ccc(N(C)C)nc2)c(C(C)C)nn1C	-3.16	13.2	-3.28	6.83	6.39	4.6	6.01	13.5	5.39	17.1	-12.6
O=C(Nc1cnn(CCN2CCOCC2)c1)c1cc(F)ccc1F	-1.54	7.89	-3.4	20.5	-1.32	1.53	-3.17	-12.4	4.41	9.76	3.02
Cc1cn(-c2ccccc2)nc1NS(=O)(=O)c1cccc(C(=O)O)c1	-4.24	0	9.15	-6.49	-9.01	5	14.4	10.4	-5.38	-5	-7.14
Cc1cc(CNC(=O)NC(C)c2ccncc2)no1 (stereo unspecified)	-0.908	7.79	2.08	2.87	-8.36	-1.38	12.7	11.9	2.15	6.17	-1.85
Cc1cc(NC(=O)CCN2CCCC2Cn2cncn2)no1 (stereo unspecified)	-6.97	8.86	1.01	2.13	-0.718	-2.8	14.9	2.3	4.17	10.1	-27.3
O=C(NC1CC1)[C@H]1C[C@H]2OCC[C@H]2N(CC2CCOCC2)C1	-7.27	0	1.56	2.95	-3.28	-51.1	7.18	3.71	5.21	-2.5	319
CCCNC(=O)C(C)n1cc(Br)cn1 (stereo unspecified)	-2.1	7.79	-0.549	2.6	-1.87	-194	5.49	-4.17	4.3	18.5	0.506
